Only some compounds are listed: those with a hit (about 3.3% of all), similar ones and a draw of the others.
MBD2 DNA inh: inhibitors of human MBD2 binding to methylated oligonucleotide | inhibition, % at 4.4 µM | Q9UBB5 | actives 0.31% (n = 370,000) | TR-FRET; in the data active = inhibition above about 13%
PRMT1 FP inh: PRMT1 (human) inhibition, primary screen | recombinant PRMT1, activity-based probe fluorescence polarization | actives 1.3% (n = 370,000) | Q99873 | inhibition, % at 2.79 µM;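 active = inhibition above about 21% made by adding two undisclosed values, limit read from the data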
PfGluPho inh: PfG6PD (Plasmodium falciparum) enzyme inhibition; AID 504690; actives 0.78% (n = 350,000); inhibition, % at 20 µM; PfGluPho enzyme, NADPH resazurin-diaphorase fluorescence;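 active = inhibition reaching at least a set limit at 20 µM in the primary screen, cut at about 59% in these data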;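 note: 0% = DMSO wells with substrate and 100% = DMSO wells lacking glucose-6-phosphate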
PfM18AAP inh: blocks P. falciparum M18 aspartyl aminopeptidase. recombinant PfM18AAP, H-Glu-NHMec fluorogenic cleavage. inhibition, % at 7.35 µM. actives 1.2% (n = 290,000);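 active = inhibition above the campaign mean inhibition over all tested compounds plus 3 SD, cut at about 28% in these data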;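 note: 0% = plate median of test compound wells and 100% = 2 mM ZnCl2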
UHRF1 MBD2 ctr: UHRF1 methyl-DNA binding inhibition; Q96T88; UHRF1 binding to methylated oligo, TR-FRET; inhibition, % at 4.4 µM; actives 0.75% (n = 370,000); in the data active = inhibition above about 21%;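 note: UHRF1 SRA domain binding a hemimethylated CpG hairpin DNA probe; 0% = median of test compound wells and 100% = reference inhibitor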
Target sequence (Q96T88 whole entry, looked up, the tested form may be a part): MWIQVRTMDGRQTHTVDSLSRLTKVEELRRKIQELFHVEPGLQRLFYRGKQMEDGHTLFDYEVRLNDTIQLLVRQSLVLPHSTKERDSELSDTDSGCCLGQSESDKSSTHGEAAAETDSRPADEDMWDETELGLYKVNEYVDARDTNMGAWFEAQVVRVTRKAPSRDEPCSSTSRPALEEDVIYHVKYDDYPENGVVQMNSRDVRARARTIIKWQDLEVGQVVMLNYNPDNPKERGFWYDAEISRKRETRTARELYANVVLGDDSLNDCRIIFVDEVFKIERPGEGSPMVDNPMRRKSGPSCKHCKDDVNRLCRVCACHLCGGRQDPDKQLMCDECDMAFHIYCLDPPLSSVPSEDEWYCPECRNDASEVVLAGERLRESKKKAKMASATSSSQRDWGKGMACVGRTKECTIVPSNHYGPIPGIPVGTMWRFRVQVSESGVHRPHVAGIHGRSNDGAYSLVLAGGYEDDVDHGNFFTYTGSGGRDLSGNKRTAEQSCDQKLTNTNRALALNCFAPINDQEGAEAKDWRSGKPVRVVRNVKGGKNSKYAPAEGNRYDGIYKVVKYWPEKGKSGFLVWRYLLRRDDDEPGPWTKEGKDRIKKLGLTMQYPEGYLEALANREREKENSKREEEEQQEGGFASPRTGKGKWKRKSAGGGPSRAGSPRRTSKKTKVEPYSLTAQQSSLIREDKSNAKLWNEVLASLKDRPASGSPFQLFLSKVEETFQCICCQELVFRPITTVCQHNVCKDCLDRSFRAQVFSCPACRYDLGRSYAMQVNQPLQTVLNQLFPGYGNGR
PfG6PD confirm: PfG6PD inhibition, single-dose confirmed | shares compounds with PfGluPho inh | recombinant PfGluPho, NADPH-diaphorase-resazurin fluorescence | inhibition, % at 20 µM | actives 34% (n = 2,400) | AID 504753;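 active = inhibition of at least 50% at 20 µM in any single replicate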;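 note: 0% = DMSO with substrate and 100% = DMSO lacking glucose-6-phosphate substrate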
Diaph ctr 10uM: inhibits diaphorase or oxidizes, flagging false PfG6PD hits | actives 39% (n = 820) | shares compounds with PfGluPho inh | inhibition, % at 20 µM | AID 504862 | diaphorase-coupled resazurin reduction, fluorescence, NADPH 10 uM;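 active = average inhibition reaching 50% or more with the compound at 20 µM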;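 note: resorufin red fluorescence formed as diaphorase reduces resazurin using NADPH; 0% = DMSO with enzyme and 100% = DMSO without enzyme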
Diaph ctr 30uM: counter-screen for P. falciparum G6PD inhibitors: diaphorase inhibitors, oxidizers | actives 29% (n = 820) | inhibition, % at 20 µM | Diaphorase/resazurin coupled assay, resorufin fluorescence, 30 uM NADPH | shares compounds with PfGluPho inh;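 active = inhibition averaging 50% or more, tested at 20 µM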;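 note: 0% = DMSO with enzyme and 100% = DMSO wells lacking diaphorase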
* = called active by the depositor.

What do the screens show for `COCCCNC(=O)C[C@H]1C[C@@]2(C(=O)OC)C(=C[C@H](COCc3ccccc3)O[C@@H]2C)N(Cc2ccco2)C1=O`?
MBD2 DNA inh: -7.8; PRMT1 FP inh: 8.6; UHRF1 MBD2 ctr: -2.1

What do the screens show for `CCN1CCC2(CC1)N=C(c1ccc(F)cc1)C(=S)N2C(=O)c1ccc(C(C)(C)C)cc1`?
MBD2 DNA inh: 0.5; PRMT1 FP inh: 17.9; PfGluPho inh: 45.4; PfM18AAP inh: 13.8; UHRF1 MBD2 ctr: -1.8

Results for Cc1ccc(CN(C)C(=O)c2cccc(S(=O)(=O)N3CCCC3)c2)o1 ?
MBD2 DNA inh: 2.0; PRMT1 FP inh: 3.2; PfGluPho inh: 8.4; UHRF1 MBD2 ctr: -1.4

How did CCOC(=O)C(=O)Nc1cc(C(=O)OC)cc(C(=O)OC)c1 do in these assays?
MBD2 DNA inh: 1.3; PRMT1 FP inh: -5.2; PfGluPho inh: -8.8; PfM18AAP inh: -8.9; UHRF1 MBD2 ctr: -2.2

What do the screens show for `NS(=O)(=O)c1ccc2nc(-c3ccccc3)c(-c3ccccc3)nc2c1`?
MBD2 DNA inh: 4.0; PRMT1 FP inh: 2.6; PfGluPho inh: 4.3; PfM18AAP inh: 5.5; UHRF1 MBD2 ctr: 0.5

How did COc1ccc(Cl)cc1NC(=O)c1cccc([N+](=O)[O-])c1O do in these assays?
MBD2 DNA inh: -3.7; PRMT1 FP inh: 0.1; PfGluPho inh: 76.9*; UHRF1 MBD2 ctr: 0.5; PfG6PD confirm: 57.4*; Diaph ctr 10uM: 41.8; Diaph ctr 30uM: 38.1

How did CCOc1ccccc1/C=N/NC(=O)Cc1csc(Nc2cccc(C(F)(F)F)c2)n1 do in these assays?
MBD2 DNA inh: -8.8; PRMT1 FP inh: -3.4; PfGluPho inh: 69.5*; PfM18AAP inh: 1.9; UHRF1 MBD2 ctr: -2.2; PfG6PD confirm: 7.0

What do the screens show for `CC(=O)Nc1ccc(NC(=O)C(C)N(C)CC(=O)Nc2ccccc2Br)cc1` (stereo not drawn)?
MBD2 DNA inh: 1.5; PRMT1 FP inh: -5.2; PfGluPho inh: -15.8; PfM18AAP inh: 6.2; UHRF1 MBD2 ctr: -1.2

Results for CC(C)CSc1n[nH]c(=S)s1 ?
MBD2 DNA inh: -1.3; PRMT1 FP inh: 13.4; PfGluPho inh: 5.0; PfM18AAP inh: 12.6; UHRF1 MBD2 ctr: 0.3

How did CC1(C)Cc2ccccc2C2=NNC(=O)C2=N1 do in these assays?
MBD2 DNA inh: -8.9; PRMT1 FP inh: -2.3; PfGluPho inh: 108.4*; PfM18AAP inh: 0.6; UHRF1 MBD2 ctr: 8.5; PfG6PD confirm: 93.5*; Diaph ctr 10uM: 92.8*; Diaph ctr 30uM: 92.5*

Results for Nc1cccc(-c2nc3ccc(C(=O)c4ccccc4)cc3[nH]2)c1 ?
MBD2 DNA inh: 2.5; PRMT1 FP inh: -1.1; PfGluPho inh: 62.1*; PfM18AAP inh: -2.2; UHRF1 MBD2 ctr: -0.2; PfG6PD confirm: 13.5

Results for COC(=O)c1cc(C)nc2c1C(=O)C(=O)C=C2N1CCOCC1 ?
MBD2 DNA inh: 5.1; PRMT1 FP inh: 0.2; PfGluPho inh: 105.4*; PfM18AAP inh: 5.5; UHRF1 MBD2 ctr: 11.7; PfG6PD confirm: 101.2*; Diaph ctr 10uM: 98.5*; Diaph ctr 30uM: 103.3*

How did CCC[C@H]1[C@@H](NCc2ccccc2)CC[C@@]23CCCN2C(=O)CCC[C@@H]13 do in these assays?
MBD2 DNA inh: -6.5; PRMT1 FP inh: -1.8; UHRF1 MBD2 ctr: 1.2

How did CCOc1ccc(CNc2ccc(N3CCN(Cc4ccccc4)CC3)cc2)cc1 do in these assays?
MBD2 DNA inh: -4.2; PRMT1 FP inh: -0.6; PfGluPho inh: -0.6; PfM18AAP inh: 16.8; UHRF1 MBD2 ctr: -2.8

Results for Cc1ccc(-c2c(C(=O)N/N=C/c3cccc(Cl)c3)nnn2-c2nonc2N)cc1 ?
MBD2 DNA inh: -0.4; PRMT1 FP inh: 0.1; PfGluPho inh: 144.8*; PfM18AAP inh: 2.9; UHRF1 MBD2 ctr: -0.5; PfG6PD confirm: 110.3*; Diaph ctr 10uM: 99.3*; Diaph ctr 30uM: 83.6*

What do the screens show for `O=C1CCCC2=C1C(c1ccc(Cl)cc1)C1C(=O)c3ccccc3C1=N2` (stereo not drawn)?
MBD2 DNA inh: -4.5; PRMT1 FP inh: 10.7; PfGluPho inh: 71.6*; PfM18AAP inh: 0.5; UHRF1 MBD2 ctr: -6.9; PfG6PD confirm: 35.8

What do the screens show for `COc1cccc(NC(=O)C2(C)CCN2Cc2ccc(-c3ccccc3)o2)c1` (stereo not drawn)?
MBD2 DNA inh: -0.8; PRMT1 FP inh: 3.6; UHRF1 MBD2 ctr: 0.3

Results for Cc1nc(SCC(=O)NCC2CCCO2)c2cc(-c3ccccc3)sc2n1 (stereo not drawn) ?
MBD2 DNA inh: -2.1; PRMT1 FP inh: -2.2; PfGluPho inh: 8.9; UHRF1 MBD2 ctr: -5.0

What do the screens show for `CCN=C1NC(c2cccc(F)c2)C(C(=O)OC)=C(C)N1Cc1ccccc1C(F)(F)F` (stereo not drawn)?
MBD2 DNA inh: 6.9; PRMT1 FP inh: 0.3; UHRF1 MBD2 ctr: 2.8

What do the screens show for `CCOC(=O)[C@]12CCC=C1N(Cc1ccc3c(c1)OCO3)C(=O)[C@H](CC(=O)NCCCCc1ccccc1)C2`?
MBD2 DNA inh: 9.4; PRMT1 FP inh: 4.8; UHRF1 MBD2 ctr: 1.4

What do the screens show for `COc1cc(/C=N/O)cc(Br)c1OCc1ccc(Cl)cc1`?
MBD2 DNA inh: 3.4; PRMT1 FP inh: 4.0; PfGluPho inh: 80.7*; PfM18AAP inh: 6.9; UHRF1 MBD2 ctr: 4.1; PfG6PD confirm: 11.3

How did CCc1ccn2cc(-c3ccc4c(c3)OCO4)nc2c1 do in these assays?
MBD2 DNA inh: 2.9; PRMT1 FP inh: 0.0; PfGluPho inh: 64.9*; PfM18AAP inh: 2.2; UHRF1 MBD2 ctr: -1.8; PfG6PD confirm: 23.4

Results for Nc1c2c(=O)[nH]c(O)cc2nn1-c1ccccc1 ?
MBD2 DNA inh: -3.6; PRMT1 FP inh: 0.0; PfGluPho inh: 25.9; UHRF1 MBD2 ctr: 7.1

What do the screens show for `FC(F)(F)c1cc(CO[C@@H]2CCCN[C@@H]2c2ccccc2)cc(C(F)(F)F)c1`?
MBD2 DNA inh: -8.9; PRMT1 FP inh: -3.7; PfGluPho inh: 66.6*; UHRF1 MBD2 ctr: 1.4; PfG6PD confirm: 21.7

What do the screens show for `c1ccc(-n2c(SCc3cccc4ccccc34)nnc2-c2ccncc2)cc1`?
MBD2 DNA inh: -0.9; PRMT1 FP inh: -0.2; UHRF1 MBD2 ctr: 0.1

What do the screens show for `COc1ccccc1CNc1ccc(N2CCCCC2)cc1`?
PfGluPho inh: 66.3*; PfM18AAP inh: 8.4; PfG6PD confirm: 33.3

Results for C=CCN1C(=O)[C@@H](CC(=O)NCc2ccc(OC)c(OC)c2)[C@]2(C(=O)OCC)CCCCC/C=C/12 ?
MBD2 DNA inh: -2.4; PRMT1 FP inh: -2.1; UHRF1 MBD2 ctr: -0.6
